# The entries come from a sample that favours hits as a whole.
# DT40 TDP1 CPT – growth inhibition of DT40 Tdp1-/-;hTDP1 cells with camptothecin (screen for TDP1 inhibitors); chicken DT40 Tdp1-/-;hTDP1 cells + 20 nM CPT, ATP luminescence, 48 h; Potency, µM (top dose mostly 46.2 µM), for inactives: top-dose activity change, negative = growth inhibition, hits mostly inhibitors; hit rate 12% among 420,000; AID 686979; further: potency means the concentration at half of the fitted maximal effect; nearly all actives have a fitted effect of over 55% in size
#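 Chicken DT40 Tdp1-/- cells complemented with human TDP1, 400 cells/well, exposed to compounds plus 20 nM camptothecin for at least 48 h at 37 C; viability read as ATP content by CellTiter-Glo luminescence.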
# HT1080-NT tox – kills 2HG-producing HT-1080-NT fibrosarcoma cells. HT-1080-NT fibrosarcoma viability, CellTiter-Glo ATP luminescence, 48 h. hit rate 1.6% among 360,000. Potency, µM (titrated, usually from 46.1 µM), without a hit: at the highest dose activity, negative = less viability, most hits filed as cytotoxic;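 further: NT is the 2HG producing partner of a matched IDH1 knockdown line; potency means the concentration at half of the fitted maximal effect; 0% = DMSO-treated cells and -100% = media-only wells without cells; nearly all actives have a fitted effect of over 55% in size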
#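 Toxicity toward the 2HG-producing NT line was scored as %Activity, normalised to DMSO and no-cell wells, from CellTiter-Glo luminescence after 48 hours' treatment.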
# HT1080 IDH1KD tx – toxicity to HT-1080 IDH1 knockdown cells (counter line) | HT-1080 IDH1 knockdown viability, ATP luminescence, 48 h | Potency, µM (top dose mostly 46.1 µM), for the others: at the highest dose activity, negative = toxicity, actives largely listed as cytotoxic | hit rate 2% among 360,000;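 further: potency means the concentration at half of the fitted maximal effect; 0% = DMSO wells and -100% = cell-free medium wells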
#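 Assay cells: HT-1080 with IDH1 knockdown, 750 per well, RPMI/5% FBS. Exposure: 48 h at 37 °C following 2 h pre-incubation. Read: CellTiter-Glo luminescence; fitted concentration-response, curve class assigned.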
# IL1B secr inh – inflammasome signaling inhibition, IL-1 beta readout. AID 743279. THP-1 LPS/ATP IL-1B secretion, AlphaLISA, 16 h; active compounds read low. hit rate 4.7% among 360,000. activity change, % at 57.5 µM; in the data active means activity change below about -50%; inconclusive means mostly about -30% to -49%
#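 Secreted IL-1B measured by AlphaLISA bead assay after 16 h compound exposure of THP-1 cells; compounds (final up to 57.5 uM) added 1 h before LPS (250 ng/mL) and ATP (1.25 mM) stimulation; lower signal means less secretion.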
# 12-LOX inh – ALOX12 (human) lipoxygenase inhibition. purified 12hLO, xylenol orange hydroperoxide absorbance. Potency, µM (titrated, usually from 108 µM), inactives show at the top dose activity change, negative = inhibition, usual class: inhibitors. hit rate 1.1% among 580,000. AID 1671190; further: potency means the concentration at half of the fitted maximal effect
# Target sequence (P18054 whole entry, looked up): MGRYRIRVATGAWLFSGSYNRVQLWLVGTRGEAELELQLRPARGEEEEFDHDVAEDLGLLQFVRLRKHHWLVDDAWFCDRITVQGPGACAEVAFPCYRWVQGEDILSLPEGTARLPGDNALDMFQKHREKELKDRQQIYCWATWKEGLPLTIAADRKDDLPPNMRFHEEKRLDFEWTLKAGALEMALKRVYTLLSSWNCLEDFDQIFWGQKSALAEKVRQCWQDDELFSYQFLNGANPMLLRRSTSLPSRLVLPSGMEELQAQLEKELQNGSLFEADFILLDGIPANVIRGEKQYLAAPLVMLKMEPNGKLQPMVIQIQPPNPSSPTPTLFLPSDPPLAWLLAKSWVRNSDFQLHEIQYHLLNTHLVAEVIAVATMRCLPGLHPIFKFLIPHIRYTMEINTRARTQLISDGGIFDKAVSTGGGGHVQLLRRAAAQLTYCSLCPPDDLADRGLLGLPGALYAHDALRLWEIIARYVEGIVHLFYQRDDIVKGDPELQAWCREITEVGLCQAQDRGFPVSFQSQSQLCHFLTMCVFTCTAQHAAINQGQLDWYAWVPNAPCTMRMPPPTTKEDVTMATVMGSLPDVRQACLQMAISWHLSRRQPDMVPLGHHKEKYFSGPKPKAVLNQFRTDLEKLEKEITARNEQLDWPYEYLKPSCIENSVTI
#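 Purified human 12hLO (150 nM final) in 25 mM Hepes, 0.01% Triton X-100, pH 7.0 was preincubated 15 min at room temperature with compound. Then 40 uM arachidonic acid was added, 30 min. Hydroperoxide was read by Fe-XO absorbance ratio 573/405 nm.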
# TDP1 cell noCPT – qHTS for Inhibitors of human tyrosyl-DNA phosphodiesterase 1 (TDP1): qHTS in cells in absence of CPT | DT40 Tdp1-/- hTDP1 cells, no CPT, ATP luminescence, 48 h | Potency, µM (titrated, usually from 46.2 µM), for inactives: top-dose activity change, negative = growth inhibition, most hits filed as inhibitors | hit rate 15% among 420,000; further: potency means the concentration at half of the fitted maximal effect; nearly all actives have a fitted effect of over 55% in size
#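 Seeded 400 DT40-hTDP1 cells/well (vehicle DMSO, no 20 nM CPT); pinned compounds; ≥48 hr at 37 °C; CellTiter-Glo luminescence as viability measure.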
# * = called active by the depositor; i = inactive; ? = inconclusive; / = no result shown; [ ] = remark or other dose. Unless noted, the call rests on the fitted dose curve; in most records, active means well fitted curve in the direction sought with a large enough effect; inconclusive means small, poorly fitted or top-dose-only effect, or another doubt; inactive means no such curve, though single readings can be large; an effect the other way counts as inactive or inconclusive. Unless noted, on the % scale 0 is the no-effect control and ±100 the full control effect.
SMILES,DT40 TDP1 CPT,HT1080-NT tox,HT1080 IDH1KD tx,IL1B secr inh,12-LOX inh,TDP1 cell noCPT
c1nc(Sc2ccc3c(c2)OCCCO3)c2c3c(sc2n1)CCCC3,/,/,/,/,5%,/
O=C(Cn1c(SCC(=O)Nc2ccc(F)cc2)nc2ccccc21)NCc1ccc(Cl)cc1,?,/,/,/,-24%,13µM*
O=C1Nc2ccccc2-c2nnnn2C1N1CCC(Cc2ccccc2)CC1 (stereo not given),?,-22%,?,12,-7%,18µM*
CNC(=O)CSc1ncnc2c1cnn2-c1ccccc1,20%,14%,8%,-22,-4%,9%
CCOc1cccc(C2C=C(c3ccc4c(c3)OCO4)NC(c3ccc(Cl)cc3)N2)c1O (stereo not given),10µM*,/,/,/,/,13µM*
COc1cccc(-c2cc(N3CCN(C(=O)c4ccoc4)CC3)n3nc(-c4cccc(Cl)c4)cc3n2)c1,15µM*,0%,-2%,-6,?,8.2µM*
Cc1[nH]c2ccccc2c1/C=N/NC(=O)c1cc(C(C)(C)C)[nH]n1,3%,-14%,-2%,-11,363%,-28%
CCCn1c(=O)c2sccc2n2c(CCCC(=O)Nc3ccccc3F)nnc12,0%,/,/,/,0%,?
CC(C)NS(=O)(=O)c1ccc(NC(=S)NC(=O)c2ccc(-c3ccccc3)cc2)cc1,11µM*,?,-28%,27,?,14µM*
COc1ccc(NC(=O)Cn2nnc(-c3ccccc3NS(=O)(=O)c3ccccc3)n2)cc1,23µM*,-19%,?,7,/,18µM*
CC(c1ccco1)N(C(=O)COc1ccc(Cl)cc1Cl)c1ccccn1 (stereo not given),?,?,-2%[9.24 µM],?,7%,21µM*
O=C(Nc1ccc(Br)cc1)c1cccc(N2C(=O)C3C4CCC(C4)C3C2=O)c1 (stereo not given),?,-12%,-14%,?,-20%,29µM*
Cc1cc(NC(=O)CSc2nc3c(C)ccc(C)c3cc2C#N)no1,?,-4%,-7%,12,-10%,-19%
N#Cc1cccc2c1-c1ccccc1/C2=N/NC(N)=S,?,6.5µM*,21µM*,-58*,/,18µM*
Brc1ccccc1/C=N/Nc1ccc2ccccc2n1,?,?,-17%,-9,-29%,16µM*
Cc1ccc(S(=O)(=O)N2CCN(c3ncnc4scc(-c5ccc(F)cc5)c34)CC2)cc1,?,-18%,-14%,40,-4%,15µM*
CCCC1(CCC)NC(=O)N(CC(=O)Nc2ccc(Cl)c(S(=O)(=O)N3CCOCC3)c2)C1=O,?,6%,8%,-63*,-8%,?
CCN1C(=O)COC[C@@H]1[C@H](O)c1ccc(NC(=O)c2ccco2)cc1,/,/,/,/,5%[176 µM],/
O=C(c1ccc2oc(CCCc3ccccc3)nc2c1)N1CCCC1,16µM*,8%,9%,-4,145%,?
CCn1c(=O)c(C(=O)NNC(=O)c2ccccc2Cl)c(O)c2ccccc21,?,?,-22%,99,27%,?
CCOC(=O)C1CCCN(C(=O)c2cc(Nc3ccc(OC)cc3)nc3ccccc23)C1 (stereo not given),21µM*,0%,-9%,-1,-1%,15µM*
Cc1nn(-c2ccccc2)nc1C(=O)Nc1ccc2[nH]ncc2c1,-26%,-2%,1%,-14,48%,21µM*
CCN(CC)c1cc(C)c(/C=C/c2ccnc3ccccc23)cc1C,10µM*,/,/,/,/,13µM*
COc1ccc(CNC(=O)Cc2ccc(NC(=O)C3=C(C)OCCS3)cc2)cc1,2.3µM*,?,5.8µM*,49,-5%,2.1µM*
c1ccc(-c2csc(Nc3cccnc3)n2)nc1,?,-14%,?,-2,28%,?
SMILES,DT40 TDP1 CPT,HT1080-NT tox,HT1080 IDH1KD tx,IL1B secr inh,12-LOX inh,TDP1 cell noCPT
O=C(Nc1ccc(F)cc1)c1oc2ccccc2c1NC(=O)C1CCCCC1,?,/,/,/,-16%,29µM*
CC(C)(C)NC(=S)Nc1ccc(Nc2ccccc2)cc1,15µM*,5.6µM*,6.3µM*,?,-38%,16µM*
O=c1c2ccccc2nnn1CSc1nnc(COc2ccc(Cl)cc2)n1Cc1ccco1,23µM*,-5%,1%,-30,-10%,21µM*
CCN(CC)CCN(C(=O)c1ccc([N+](=O)[O-])cc1)c1nc2c(OC)cccc2s1,-12%,1%,-5%,14,-28%,?
CC1(C(=O)Nc2cccc(Oc3ccccc3)c2)CCN1Cc1cc2ccccc2o1 (stereo not given),23µM*,-24%,?,-7,4%,?
Cc1ccc(NC(=O)CC2Sc3ccc(C(F)(F)F)cc3NC2=O)cc1 (stereo not given),-8%,/,/,/,-22%,1%
Cc1cc2oc(C(=O)N3CCN(c4cccc(Cl)c4)CC3)cc(=O)c2cc1C,/,/,/,/,7%,/
O=C(NCCCN(Cc1ccccc1)C(=O)c1cccnc1)c1nc2ccccc2c(=O)[nH]1,/,/,/,/,23%,/
Cc1ccccc1NC(=O)c1ccc(F)c(S(=O)(=O)N2CCN(c3ccccn3)CC2)c1,28µM*,?,-29%,-23,?,11µM*
O=S(=O)(c1ccc(SCc2cc(Cl)c3c(c2)OCCCO3)nc1)N1CCOCC1,/,/,/,/,10%,/
CCc1ccc(-n2c(=O)c3cccnc3n2CC(=O)Nc2cc(F)ccc2F)cc1,2.6µM*,/,/,/,-1%,8.2µM*
Cc1ccccc1S(=O)(=O)Cc1ccc(C(=O)N2CCN(c3ccccc3F)CC2)o1,?,-8%,-4%,13,-14%,?
O=C(Oc1ccccc1/C=C\C(=O)c1cc2ccccc2o1)c1ccccc1,7.3µM*,?,?,0,-10%,7.3µM*
Cc1ccccc1C(=O)Nc1cnc2sc3c(n2c1=O)CCC(C(C)(C)C)C3 (stereo not given),/,/,/,/,11%,/
Cc1ccc(NC(=O)CCC(=O)N/N=C/c2ccc([N+](=O)[O-])o2)cc1C,?,?,-1%,9,-26%,?
COc1ccc(Br)cc1CN(C)C(=O)c1ccccc1OCc1c(C)noc1C,?,7%,3%,-65*,12%,16µM*
CN1C(=O)C2(CCN(Cc3ccc(F)cc3)C2)c2ccccc21 (stereo not given),/,/,/,/,59%[176 µM],/

# Assay outcomes as filed in PubChem BioAssay.
